Lassa entry inh: qHTS for Inhibitors of binding or entry into cells for Lassa Virus | Lassa virus pseudotype entry inhibition, cell reporter | Potency, µM (highest dose often 37.9 µM), actives largely listed as inhibitors | 1.2% of 300,000 active | AID 540256, 2011; calls by dose curve; tested in HEK293 cells; further: nearly all actives have a fitted effect of over 50% in size
MARV entry inh: qHTS for inhibitors of binding or entry into cells for Marburg Virus; Marburg virus pseudotyped entry inhibition, cell reporter; Potency, µM (highest dose often 37.8 µM), most hits filed as inhibitors; 1.8% of 300,000 active; calls by dose curve; tested in HEK293 cells
HCV inhibitor: qHTS Assay for Inhibitors of Hepatitis C Virus (HCV) | Huh7.5.1 HCVcc-Cre infection, luciferase reporter, 44 h | Potency, µM (top dose mostly 41.8 µM), usual class: inhibitors | 3.4% of 340,000 active
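After 44 h co-culture of compound, cells and HCVcc-Cre (~0.5 moi), substrate is added for 15 min at room temperature and luciferase measured over 15 sec. Cells were seeded at 1,000/well and pre-cultured 4 h.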
FMDV antiviral: High Throughput Screening for Foot and Mouth Disease Virus Antivirals. Potency, µM (series often up to 57.9 µM), actives largely listed as inhibitors. 1.2% of 410,000 active. AID 1159524, 2015. FMDV antiviral cell-based qHTS; calls by dose curve; tested in HEK293T cells; further: read-out not given here; nearly all actives have a fitted effect of over 45% in size
FBPA Giardia inh: qHTS Assay for Inhibitors of Fructose-1,6-bisphosphate Aldolase from Giardia Lamblia; 0.71% of 290,000 active; purified Giardia FBPA; Potency, µM (highest dose often 59.6 µM), usual class: inhibitors; A8B2U2; further: nearly all actives have a fitted effect of over 55% in size
Target sequence (A8B2U2 whole entry, looked up): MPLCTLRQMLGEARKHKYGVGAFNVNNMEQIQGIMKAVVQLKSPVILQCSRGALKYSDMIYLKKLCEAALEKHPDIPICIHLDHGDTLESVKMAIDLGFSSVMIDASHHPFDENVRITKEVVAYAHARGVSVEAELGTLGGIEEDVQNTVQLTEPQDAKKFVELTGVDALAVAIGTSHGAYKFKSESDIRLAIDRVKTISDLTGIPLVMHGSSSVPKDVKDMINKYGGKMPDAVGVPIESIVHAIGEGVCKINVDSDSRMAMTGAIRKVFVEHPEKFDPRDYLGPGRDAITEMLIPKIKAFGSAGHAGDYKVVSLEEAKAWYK
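Giardia FBPA (40 nM reagent) was preincubated 10 min at RT with compound (up to 57.5 uM final), then substrate plus GAPDH/TPI/NAD/arsenate coupling system with diaphorase/resazurin was added; resorufin fluorescence (525/598 nm) was read after 20 min.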
HCMV antiviral: qHTS Assay for inhibitors of the human cytomegalovirus (HCMV). 4.5% of 410,000 active. HFF cells, HCMV-luciferase reporter, 72 h; hits give low values. activity change, negative = inhibition, % at 57.5 µM. AID 1259415, 2018; in the data active means activity change below about -60%; inconclusive means no clear call, values can overlap the other calls; inactive means above about -39%
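Luciferase read-out from HCMV-luciferase-infected HFFs (MOI 1 PFU/cell) 72 h post infection at 37C; compounds added after 16 h cell attachment; activity normalized between buffer-only basal and Salinomycin (10uM) inhibitor controls.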
A number is an active result; . = inactive; ? = inconclusive; / = no result given; ! = a repeat was not active; [ ] = another dose, or the depositor's remark. An excerpt weighted towards active compounds, which were near 8.3% of everything screened. Unless noted, the call rests on the fitted dose curve; in most records, active means well fitted curve in the direction sought with a large enough effect; inconclusive means small, poorly fitted or top-dose-only effect, or another doubt; inactive means no such curve, though single readings can be large; an effect the other way counts as inactive or inconclusive.

SMILES | Lassa entry inh | MARV entry inh | HCV inhibitor | FMDV antiviral | FBPA Giardia inh | HCMV antiviral
CCN1CCN(C(=O)Cn2ncc3c4ccccc4n(Cc4c(C)cc(C)cc4C)c3c2=O)CC1 | . | ? | / | . | / | -60.3
CC[n+]1c(/C=C/c2ccc(N(C)C)cc2)ccc2ccccc21 | 9.2µM | 1.6µM | .[0.335 µM] | 6.3µM | . | /
COc1ccc(-c2cc(C)cc3c2OC(CNC(=O)/C=C/c2ccncc2)C3)nn1 (centres undefined) | / | / | / | . | / | /
COC(=O)c1sccc1NC(=O)c1cc(-c2ccc(C)cc2)nc2ccccc12 | . | . | . | . | . | .
COc1ccc(C(=O)N2CC(=O)Nc3ccc(C)cc3C2c2ccc(F)cc2)c(OC)c1 (centres undefined) | . | . | / | . | / | .
CCCn1c(=O)c2sccc2n2c(CCCC(=O)Nc3ccc(Oc4ccccc4)cc3)nnc12 | . | / | / | . | / | -61
CS(=O)(=O)NNC(=O)c1cc2cc3ccccc3nc2s1 | . | . | . | . | . | .
C=CCn1c(-c2cc(OC)c(OC)c(OC)c2)n[nH]c1=S | . | . | . | . | . | .
CCN(CC)S(=O)(=O)c1cccc(-c2nnc(SCCOc3ccccc3)o2)c1 | 10µM | ? | ? | ? | . | -67.9
CC(Nc1nc(-c2ccc(F)cc2)cs1)c1nc2cc(Cl)c(Cl)cc2n1CCOCCO (centres undefined) | / | / | . | . | / | .
CCc1cccc(NC(=O)CCC(=O)N2CCSc3ccccc32)c1 | . | / | . | . | . | -66!
Cc1ccc(S(=O)(=O)N2CCOCC2)cc1NC(=O)c1cc(-c2ccccn2)nc2ccccc12 | / | / | ? | . | . | -70
CCN(CC(=O)Nc1ccc(S(=O)(=O)N2CCCC2)cc1)CC(=O)Nc1ccccc1C(F)(F)F | / | / | 11.2µM | . | / | .
CCn1c2ccccc2c2cc(CNCc3ccc(OC)cc3OC)ccc21 | / | / | 13µM | . | ? | .
COc1ccc(OC)c(NC(=O)N(C)CCc2c(C)nn(C)c2C)c1 | . | / | / | . | / | .
Cc1sc(NC(=O)c2ccc(Br)s2)c(C(N)=O)c1C | ? | ? | 11µM | . | . | .
Clc1ccc2nc(NCc3ccccc3)c3nncn3c2c1 | . | . | / | . | / | .
COc1cc(OC)c(N(C)S(=O)(=O)c2cccc(C(=O)Nc3nccs3)c2)cc1Cl | ? | 8.9µM | ? | ? | / | ?
COc1cc(C(CC2=CCCCC2)NC(=O)C(F)(F)F)cc(OC)c1OC (centres undefined) | / | . | / | / | / | /
O=C1CC(N(CCc2ccccc2)C(=S)Nc2ccccc2)C(=O)N1c1ccccc1 (centres undefined) | ? | ? | . | . | . | .
Cc1ccc(/C=N/NC(=O)c2n[nH]c3c2CCCC3)cc1 | ? | ? | . | . | . | -75
COc1ccc(Cl)cc1C(=O)OCC(=O)NC1CCCC(C)C1C (centres undefined) | . | . | . | ? | / | .
O=C(N/N=C/c1cccc(O)c1)c1ccc(COc2cccc3cccnc23)cc1 | / | / | ? | . | . | .
CCN(CC)c1ccc(NC(=O)COc2ccccc2C#N)cc1S(=O)(=O)Nc1ccc(OC)cc1 | ? | ? | ? | . | . | .
CCN(C(=O)COc1cc(=O)n(C)c2ccccc12)c1cccc(C(F)(F)F)c1 | . | ? | / | . | / | .
SMILES | Lassa entry inh | MARV entry inh | HCV inhibitor | FMDV antiviral | FBPA Giardia inh | HCMV antiviral
N#C/C(=C\c1ccc(OCc2ccc(C(=O)O)cc2)cc1)C(=O)N1CCOCC1 | 1.8µM | 0.92µM | . | ? | . | .
Cc1cccc(C(=O)Nc2ccc(S(=O)(=O)N3CCC(c4nc5ccccc5s4)CC3)cc2)c1 | . | . | / | . | / | .
CC1(C)CC2CC(C)(CN2c2ncnc3ccccc23)C1 (centres undefined) | . | ? | 11µM | / | . | -63
CC(OC(=O)c1ccc2c(c1)OCO2)C(=O)NC1CCCCC1C (centres undefined) | . | ? | ? | . | / | ?
COc1ccc(CNC(=O)O[C@H]2CC[C@@]34CCCN3C(=O)CCC[C@H]4[C@H]2Cc2ccccc2)cc1OC | / | / | / | / | / | .
Cc1cccc(N(C)C(=O)CCS(=O)(=O)c2cc3c(cc2Cl)NC(=O)CO3)c1 | / | / | . | . | . | .
CC(=O)Nc1ccc(/C=C/c2nc3ccccc3o2)cc1 | / | / | ? | . | . | .
COc1ccc(C2C(=O)N(C3CCC(C)CC3)CC(=O)N2Cc2ccc(C)cc2)cc1OC (centres undefined) | . | / | / | . | / | -64.7

Screens: PubChem, National Center for Advancing Translational Sciences (NCATS)
